Laboratory results: PubChem BioAssay (NCI)
The panel holds about 83,000 compounds, 20% with a hit somewhere; the sample as a whole holds those more often.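 Single-concentration screen, 48 h exposure, 96-well plates. Endpoint: percent growth. Below 10 = active.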 A number with no mark means an inactive call. Calls of active or inactive are those of the source.

test system: HCT-15 colon; experiment: NCI-60 one-dose screen, 48 h (100 = growth as untreated, 0 = no growth, -100 = all killed); settings: 10 µM unless noted

| Compound | growth |
| --- | --- |
| CC(C)OC1=C(Cl)C(=O)c2ccccc2C1=O | 51.4% |
| CS(=O)(=O)Nc1cccc(C(=O)NCc2ccc(N3CCOCC3)cc2)c1 | 104% |
| COc1ccc(S(=O)(=O)ON=C2C=C(C)C(=O)C(C)=C2)cc1 | 85.9% |
| CCOC(=O)c1c(Cl)c2c(n1Cc1cc(OC)cc(OC)c1)-c1oncc1CCC2 | 21.5% |
| NC(=S)N/N=C1\c2ccccc2-c2c(F)c(F)c(F)c(F)c21 | 62.8% |
| COCCOC1=C(Cl)C(=O)c2ccccc2C1=O | 13% |
| O=C1C(OCCOc2ccccc2)=C(OCCOc2ccccc2)C(=O)c2ccccc21 | 26.7% |
| N#Cc1c(O)c2c(c(O)c1C#N)C(=O)c1ccccc1C2=O | 26.9% |
| COc1cc(/C=C/C(=O)CC(=O)/C=C/c2cc(Br)c(OC)c(OC)c2)cc(Br)c1OC | 109% |
| CCN1CCN(c2ccc(Nc3ncc4ccc5ncn(C(C)C)c5c4n3)nc2)CC1 | -0.238% (active) |
| Nc1nc2c(s1)CCc1c-2c(Br)n(Cc2ccccc2)c1Br | 50.8% |
| O=c1onc(-c2ccccc2)c2ccccc12 | 115% |
| CCCCCn1c(=N)n(CC(O)COc2cccc(C)c2)c2ccccc21 (stereo not drawn) | 11.1% |
| COc1ccc(-c2nn(-c3ccc(NC(=O)c4ccc(Cl)c(Cl)c4)cc3)cc2-c2ccncc2)cc1Cl | -1.71% (active) |
| CCC(C)Oc1cc(/C=N/NC(=O)c2cnn3c2NC(c2ccccc2)C3)ccc1OC (stereo not drawn) | 23.9% |
| COc1cccc(OC)c1OC(=O)c1ccccc1 | 109% |
| C=C[C@H]1C[C@@H]2C[C@@H]3[C@H]4C/C=C\C(=O)NCCCC5NC(=O)C(=C(O)/C=C/[C@@H]4CC(=O)[C@H]3[C@@H]2[C@H]1C)C5=O (stereo partly drawn) | -76.2% (active) |
| Cc1nc2ccc(Cl)cc2n1C | 113% |
| C=C1CC[C@@H]2[C@@](C)(CCC[C@]2(C)C(=O)O)[C@@H]1CC[C@H](CO)CCO | 108% |

| Compound | growth |
| --- | --- |
| Fc1c[c-]c(-c2ccccn2)c(F)c1.Fc1c[c-]c(-c2ccccn2)c(F)c1.[Cl][Pt+].[Cl][Pt+].c1ccc([PH+](C[PH+](c2ccccc2)c2ccccc2)c2ccccc2)cc1 | 90.8% |
| O=C(NCc1cccnc1)c1ccc([N+](=O)[O-])o1 | -68.1% (active) |
| COc1ccc(NS(=O)(=O)c2ccc(-c3cnc(C4CC4)o3)cc2)cc1 | 29.7% |
| NC1=NC(c2ccccc2OS(=O)(=O)c2ccc(Br)cc2)n2c(nc3ccccc32)N1 (stereo not drawn) | 102% |
| O=C(Nc1ccccc1)Oc1cccc2cccnc12 | 74.5% |
| CCC12CCC3c4ccc(O)cc4CCC3C1CC(O)C2O (stereo not drawn) | 57.4% |
| Cc1ccc(S(=O)(=O)N2CCc3ccc(O)c4c3C2Cc2ccc3c(c2-4)OCO3)cc1 (stereo not drawn) | 30.6% |
| COC(=O)c1c2c(c(C)[n+]([O-])c1C)C(=O)C=C(NCc1cccc(OC)c1)C2=O | -74.8% (active) |
| O=C(c1cnn2c1NC(c1ccc(F)cc1)C2)N1CCCCC1 (stereo not drawn) | 102% |
| O=C1NC(=O)C2(CCCC2C(=O)O)N1 (stereo not drawn) | 99.1% |
| CON=C1C[C@]2(C[C@@H]3C[C@@H](C/C=C(\C)C[C@@H](C)/C=C/C=C4\CO[C@@H]5[C@H](O)C(C)=C[C@@H](C(=O)O3)[C@]45O)O2)O[C@H](/C(C)=C/C(C)C)[C@H]1C | 48.4% |
| COc1cc(/C=C/C(=O)C(=Cc2ccc(F)c(F)c2)C(=O)/C=C/c2ccc(O)c(OC)c2)ccc1O | 26% |
| CCOC(=O)c1[nH]c2cc(Cl)ccc2c1[C@@H](C(=O)NC(C)(C)C)N(CC)C(=O)CCCCC#Cc1cccc2c1CN(C1CCC(=O)NC1=O)C2=O (stereo partly drawn) | -2.23% (active) |
| O=C1/C(=C/c2ccccc2F)CNC/C1=C\c1ccccc1F | -0.826% (active) |
| COc1cc(C2C3=C(COC3=O)N(CCO)c3cc4c(cc32)OCO4)cc(OC)c1O (stereo not drawn) | 44.8% |
| CCCCCCCC/C=C\CCCCCCCCOc1cccc(CC(=O)NCC[N+]2(C)CCOCC2)c1 | 96.7% |
| COc1ccccc1CNCCCCCCCCCCCCN1C(=O)c2ccc3c4c(ccc(c24)C1=O)C(=O)N(CCCCCCCCCCCCNCc1ccccc1OC)C3=O | 77.7% |
| CC(C)NCC(O)COc1ccc(CCOCC2CC2)cc1 (stereo not drawn) | 107% |
| Clc1ccc(C2=NN(c3ccccc3)[C@H](c3cn(-c4ccccc4)nc3-c3ccccc3)C2)cc1 | 103% |
